The results in this text go back to ChEMBL document CHEMBL4513216, “Probing the Open Global Health Chemical Diversity Library for Multistage-Active Starting Points for Next-Generation Antimalarials” (ACS Infect Dis, 2020).

The whole screen tested about 69,000 compounds, of which about 8,600 (12%) showed an effect of 50% or more. This excerpt belongs to a sample that is enriched for strong results.

The subject of the assay is Plasmodium berghei. Nature of the assay: Screen against P. berghei liver stage (PbLuc), transformed with Luciferase, at 10uM. In kind it is functional, HepG2. The note with it: tested at 10 uM.
For `Cc1csc([C@@H]2C[C@H]3CN(c4ncc(F)cn4)C[C@H]3O2)n1`, the INHIBITION is on record as 22.6%.

Turning to `Cc1cc(S(=O)(=O)N2C[C@H](C3CC3)[C@@H](N)C2)c(C)s1`, the INHIBITION is 1.71%.

For the molecule `Cc1ccnc(C2(C)CCCN2S(=O)(=O)c2ccccc2)n1` (stereo not drawn), the INHIBITION is 45.55%.

Consider `Cc1cc(C)n(C(=O)c2cn(C)nc2S(=O)(=O)N2CCSCC2)n1`, for which the INHIBITION came out at 56.5%.

`CCOCCC(=O)N1C[C@@H]2CC[C@H]1CN(c1ncccn1)C2`: the INHIBITION is 43.2%.

`O=C1CCCN1CCC1CCCCN1C(=O)c1ccc(SCCO)cc1` (stereo not drawn): the INHIBITION amounted to 58.2%.

In the case of `COCC1Cn2nnc(-c3cnn(C)c3)c2CN1Cc1cccs1` (stereo not drawn), the INHIBITION turned out to be 2.58%.

Regarding `Cc1ncsc1CCN(C)C(=O)CN1CCCCC1=O`, the INHIBITION stood at 39.4%.

Turning to `Cc1nnsc1C(=O)NCc1cccnc1N1CCCC(O)C1` (stereo not drawn), the INHIBITION is listed as 66.3%.

For `CN1CCCN(C(=O)NCCNc2ncccn2)CC1`, the INHIBITION is on record as 16.8%.

As for `CN1CCN(C(=O)CCn2c(C(F)(F)F)cc3cccnc32)CC1`, the INHIBITION was determined as -15.3%.

Regarding `CCC(Nc1ccc(Oc2ccccc2OC)cc1)C(N)=O` (stereo not drawn), the INHIBITION stood at -34.1%.

As to `Cc1ccc(CN2CCc3onc(C(=O)NC(C)C)c3C2)o1`, the INHIBITION was determined as 45.4%.

On to `c1ccc2nc(NCC3(N4CCOCC4)CCSC3)cnc2c1` (stereo not drawn), for which the INHIBITION was 46.6%.

Consider `Cc1nc2cc(C3CCOCC3)nn2c(NCC2COCCO2)c1C` (stereo not drawn), for which the INHIBITION was 32.75%.

With `COc1cc(N2C[C@H]3CN(CCN4CCCC4)C(=O)[C@H]3C2)ncn1`, the INHIBITION was 17.2%.

In the case of `CCCOc1ccc(C(=O)N2CCN3CCNC(=O)C3C2)cc1Cl` (stereo not drawn), the INHIBITION came out at 18.7%.

`CCc1ccc(S(=O)(=O)Nc2ccc(F)cc2C(=O)O)s1`: the INHIBITION is given as 5.605%.

As for `CN(C)S(=O)(=O)NC(=O)CC(c1ccccc1)C(F)(F)F` (stereo not drawn), the INHIBITION is on record as 62.8%.

Take `CC(C)CNC(=O)CNC(=O)Nc1cccc(Cl)c1-n1cccn1`: the INHIBITION is listed as -29.2%.

As to `C[C@@H]1CN(CC(C)(C)N2CCOCC2)CC[C@@]1(O)C1CCOCC1`, the INHIBITION is recorded as 27.7%.

Consider `O=C(CCn1cnnn1)N1CCCC(CO)(CCCc2ccccc2)C1` (stereo not drawn), for which the INHIBITION worked out at 23.1%.

On to `Cc1ccc(OCC2CCCN(C(=O)Cn3ccccc3=O)C2)cc1` (stereo not drawn), for which the INHIBITION is 18.5%.

With `O=C(c1cscn1)N1CCC[C@]2(C[C@@H](OCC3CC3)CO2)C1`, the INHIBITION is reported as 36.9%.

Turning to `CN(C)Cc1cn2c(n1)CN(C1CCOC1)CC2` (stereo not drawn), the INHIBITION turned out to be -4.32%.

`CN1CCN([C@@H]2CCN(CC3CCOC3)[C@H]2Cc2cnn(C)c2)CC1` (stereo partly drawn): the INHIBITION is recorded as -10.5%.

In the case of `Cc1cccc(-n2c(C)cc(C(=O)NS(C)(=O)=O)c2C)c1`, the INHIBITION was 9.14%.

For the molecule `Cn1cnnc1CN1CCC2(CCC(=O)N(Cc3ccccc3)C2)CC1`, the INHIBITION is listed as 76.2%.

Take `CS(=O)(=O)c1ccc(Cl)c(C(=O)NCCC2=CCCCC2)c1`: the INHIBITION worked out at -19.2%.

Consider `COc1ccc(-c2nc(CCNC(=O)NC3CCC(O)CC3)co2)cc1` (stereo not drawn), for which the INHIBITION is given as 50.6%.

As for `Cc1cccc(OC2CN(C(=O)C3CC(=O)N(C(C)(C)C)C3)C2)c1` (stereo not drawn), the INHIBITION was determined as 25.5%.

Regarding `CN(C(=O)NCc1nccn1CCc1ccccc1)C1CCC1`, the INHIBITION is -4.63%.

As for `CCOCC(O)CN1CCN(C(=O)c2cccc(CC#N)c2)CC1` (stereo not drawn), the INHIBITION was found to be 9.54%.

Regarding `CCCOc1ccc(CC2=NC(C)(CO)CO2)cc1` (stereo not drawn), the INHIBITION amounted to 58.3%.

For the molecule `Cc1nn(C)c2c(NC3CCCC3)nc(C3CC3)nc12`, the INHIBITION amounted to 54.2%.

In the case of `CCc1cnc(N2CCC3(CC2)CN(c2cccnc2)C(=O)CO3)nc1`, the INHIBITION is on record as 47.2%.

In the case of `CCn1cc(CN2CCCN(C(=O)c3cccc(C#N)c3)CC2)cn1`, the INHIBITION is -73.1%.

In the case of `c1cncc(COC[C@@H]2CCC[C@@]23CNCCO3)c1`, the INHIBITION is given as 24%.

Consider `Cn1cc(CN2CCC(F)(F)C3(CCN(c4ccccn4)C3)C2)cn1` (stereo not drawn), for which the INHIBITION was 0.618%.

With `Cc1cnn(CC2CCCN2C(=O)Cn2nc(C)c(Cl)c2C)c1` (stereo not drawn), the INHIBITION worked out at -41.5%.

With `Cc1cccc(OCCCN2CCC(N(C)Cc3noc(C)n3)C2)c1` (stereo not drawn), the INHIBITION was 1.75%.

In the case of `Cc1noc(C)c1-c1cccc(C2CCNCC2)n1`, the INHIBITION is 5.11%.

For `CCn1nc(C)c2nc(C(C)C)nc(N3CCCC3)c21`, the INHIBITION was 15.4%.

In the case of `COCCOCC(=O)N1CCC(c2ccccc2F)C1` (stereo not drawn), the INHIBITION is given as -112%.

Take `CCN1CCN(C2CCN(Cc3noc(C4CC4)n3)CC2)C1=O`: the INHIBITION was 35.9%.

For the molecule `CCc1cccc(OCCCN(C)C(=O)CN2CCNC2=O)c1`, the INHIBITION was 17%.

Regarding `Cc1c(C2CCCN(C(=O)Cc3ccccn3)C2)n2c(nc1=O)CCC2` (stereo not drawn), the INHIBITION was 34.1%.

With `CC(CCn1cccn1)Nc1ccc(-c2nccn2C)nn1` (stereo not drawn), the INHIBITION is 48.5%.

In the case of `CC1CCN(c2ccc(C(=O)N3CCCC3c3ccc[nH]3)cn2)CC1` (stereo not drawn), the INHIBITION was found to be 27%.

Regarding `NC(=O)c1cn[nH]c1C1CCCN1C(=O)c1ccccn1` (stereo not drawn), the INHIBITION came to 11.8%.

For `O=C(NCCCNc1ccc(C(F)(F)F)cn1)c1ccc2c(c1)OCO2`, the INHIBITION was 60.5%.

Consider `Cc1ccc(CC(=O)N2CCCC(c3n[nH]c4nccnc34)C2)cc1` (stereo not drawn), for which the INHIBITION was 44.8%.

Regarding `NC1CCCN(Cc2cccc(C(F)(F)F)c2)C1=O` (stereo not drawn), the INHIBITION is 57.2%.

On to `O=C(c1ccnnc1)N1C[C@@H]2CN(c3ncccn3)C[C@@H]2C1`, for which the INHIBITION was 21.7%.

Consider `CNS(=O)(=O)c1ccc(C(=O)N2CCCC2c2ccncc2)o1` (stereo not drawn), for which the INHIBITION is recorded as 36.1%.

`Cc1cnn(CC2CCCCN2CCCS(C)(=O)=O)c1` (stereo not drawn): the INHIBITION is given as 5.03%.

For the molecule `CC(O)CN1CCN(C(=O)c2cn(-c3ccccc3Cl)nn2)CC1` (stereo not drawn), the INHIBITION is on record as -9.67%.

Regarding `COc1ccccc1CNC(C)c1ccc(-n2ccnc2)cc1` (stereo not drawn), the INHIBITION turned out to be 70.3%.

Regarding `Cc1cnc(N)nc1NCCSCc1[nH]cnc1C`, the INHIBITION amounted to 39.1%.

On to `CN(C)c1ccc(CNC(=O)NCCc2ccccn2)cn1`, for which the INHIBITION is -22.9%.

Regarding `O=C(Nc1ccccc1OCCc1ccccn1)N1CCOCC(O)C1` (stereo not drawn), the INHIBITION was determined as 12.3%.

As to `CC(=O)NCC(=O)N1Cc2nccn2CC(CN2CCCC2)C1` (stereo not drawn), the INHIBITION was 28.4%.

Consider `COc1cccc(CC2(CO)CCCN(c3nccs3)C2)c1` (stereo not drawn), for which the INHIBITION was 3.46%.

As to `CCc1nc(C)c(CN2CCN(c3ncnc4c(C)csc34)CC2)[nH]1`, the INHIBITION was 4.35%.

Turning to `CC(=O)NCC(=O)N1CCn2cc(CN3CCCCC3)nc2C1`, the INHIBITION came to 68.8%.

`CCOc1ccc(C(=O)CCC(=O)N(C)Cc2cnccn2)cc1C`: the INHIBITION is listed as 40.6%.

On to `COCCN(C)C[C@H]1C[C@H](CO)CN(C(=O)c2ccn(C)c(=O)c2)C1`, for which the INHIBITION is 11.7%.

`Cc1nnc2n1CCN(C(=O)CN1C(=O)CCCc3ccccc31)C2`: the INHIBITION came to 2.82%.

For the molecule `O=C(N1CCOCC1)N1C[C@H]2CN(Cc3nccs3)C[C@H]2C1`, the INHIBITION was 34.6%.

Take `Cc1nc(C)c(C)c(NCCSc2ccccn2)n1`: the INHIBITION is 60.2%.

Consider `COc1cc(CN(C)[C@@H]2COC[C@H]2c2ccc(F)cc2)cc(OC)c1`, for which the INHIBITION was 10.635%.

Consider `COc1cccc(-n2cc3[nH]c(=O)n(C(C)C)n3c2=O)c1`, for which the INHIBITION came to -34%.

As to `CN(Cc1n[nH]c2c1CCCC2)c1nc(C2CC2)nc2c1CCNCC2`, the INHIBITION came to 62.8%.
